PubChem BioAssay (EPA / NIEHS)
Activity calls are given as the source filed them. Rule for the calls: active = hit-call score of the fitted dose curve at least 0.9, where 1 is the maximum; inactive = score below 0.9.

How the values were obtained:
[1] = read-out: Cytochrome P450 (CYP1A1), CYP1A1 (gene 1543); test: LTEA_HepaRG_CYP1A1: Life Technologies and Expression Analysis (LTEA) Assay for Cytochrome P450 (CYP1A1) using HepaRG (AID 2283454); settings: mRNA level, 48 h; actives raise or lower the signal
Outline: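 CYP1A1 transcript levels measured by Fluidigm qRT-PCR against three housekeeping genes, 48 h after chemical dosing of human HepaRG cells (highest concentration 100 uM, half-log steps, 0.5% DMSO vehicle). Gain or loss of signal fitted relative to DMSO.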

[2] = read-out: CFLAR gene, CFLAR (gene 8837); test: LTEA_HepaRG_CFLAR: Life Technologies and Expression Analysis (LTEA) Assay for CFLAR gene using HepaRG (AID 2283455); settings: mRNA level, 48 h; actives raise or lower the signal
Outline: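 Transcript level by qRT-PCR (normalized to ACTB, GAPDH and POLR2A) after 48 h chemical exposure of HepaRG cells, top concentration 100 uM with half-log steps, 0.5% DMSO vehicle, duplicates; fitted bidirectionally against DMSO baseline.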

[3] = read-out: Forkhead box O1 (FOXO1), FOXO1 (gene 2308); test: LTEA_HepaRG_FOXO1: Life Technologies and Expression Analysis (LTEA) Assay for Forkhead box O1 (FOXO1) using HepaRG (AID 2283456); settings: mRNA level, 48 h; actives raise or lower the signal
Outline: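 FOXO1 transcript quantified by qRT-PCR after 48 h chemical exposure (top 100 uM, half-log steps, 0.5% DMSO) of HepaRG cells, housekeeping-normalized (ACTB/GAPDH/POLR2A). Changes fitted in both directions relative to vehicle.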

[4] = read-out: growth arrest and DNA damage 45 (GADD45A), GADD45A (gene 1647); test: LTEA_HepaRG_GADD45A: Life Technologies and Expression Analysis (LTEA) Assay for growth arrest and DNA damage 45 (GADD45A) using HepaRG (AID 2283458); settings: mRNA level, 48 h; actives raise or lower the signal
Outline: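 Transcript induction or loss, quantified by TaqMan qRT-PCR against three housekeeping genes, is the read-out. HepaRG cells received chemicals for 48 h across eight half-log concentrations from 100 uM in 0.5% DMSO; gain and loss fitted relative to DMSO.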

[5] = read-out: Forkhead box O3 (FOXO3), FOXO3 (gene 2309); test: LTEA_HepaRG_FOXO3: Life Technologies and Expression Analysis (LTEA) Assay for Forkhead box O3 (FOXO3) using HepaRG (AID 2283459); settings: mRNA level, 48 h; actives raise or lower the signal
Outline: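 FOXO3 transcript measured by qRT-PCR (normalized to ACTB, GAPDH, POLR2A) after 48 h exposure of HepaRG cells in serum-free induction medium. Duplicates, eight half-log concentrations up to 100 uM, 0.5% DMSO; gain or loss fitted against DMSO.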

[6] = read-out: ABC Transporter (ABCB1), ABCB1 (gene 5243); test: LTEA_HepaRG_ABCB1: Life Technologies and Expression Analysis (LTEA) Assay for ABC Transporter (ABCB1) using HepaRG (AID 2283460); settings: mRNA level, 48 h; actives raise or lower the signal
Outline: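 ABCB1 transcript level measured by TaqMan qRT-PCR against three housekeeping genes after 48 h chemical exposure of differentiated HepaRG cells. Top concentration 100 uM, half-log steps, eight points, 0.5% DMSO vehicle; bidirectional fit relative to DMSO.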

[7] = read-out: growth arrest and DNA damage 45 (GADD45B), GADD45B (gene 4616); test: LTEA_HepaRG_GADD45B: Life Technologies and Expression Analysis (LTEA) Assay for growth arrest and DNA damage 45 (GADD45B) using HepaRG (AID 2283461); settings: mRNA level, 48 h; actives raise or lower the signal
Outline: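 Transcript level quantified by Fluidigm TaqMan qRT-PCR with three housekeeping genes for normalization, analyzed for up- or down-regulation against 0.5% DMSO. HepaRG cultures dosed 48 h at eight half-log concentrations up to 100 uM, duplicates.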

[8] = read-out: ABC Transporter (ABCC3), ABCC3 (gene 8714); test: LTEA_HepaRG_ABCC3: Life Technologies and Expression Analysis (LTEA) Assay for ABC Transporter (ABCC3) using HepaRG (AID 2283462); settings: mRNA level, 48 h; actives raise or lower the signal
Outline: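 Transcript level by TaqMan qRT-PCR, normalised to three housekeeping genes, fitted in both directions relative to vehicle. Chemicals tested in duplicate at eight half-log concentrations up to 100 uM for 48 h on HepaRG cells (0.5% DMSO).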

[9] = read-out: ABC Transporter (ABCB11), ABCB11 (gene 8647); test: LTEA_HepaRG_ABCB11: Life Technologies and Expression Analysis (LTEA) Assay for ABC Transporter (ABCB11) using HepaRG (AID 2283463); settings: mRNA level, 48 h; actives raise or lower the signal
Outline: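 ABCB11 transcript levels quantified by TaqMan qRT-PCR against three housekeeping genes after 48 h chemical exposure of HepaRG cultures. Concentrations up to 100 uM in half-log steps, 0.5% DMSO vehicle; both induction and suppression scored.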

[10] = read-out: ABC Transporter (ABCC2), ABCC2 (gene 1244); test: LTEA_HepaRG_ABCC2: Life Technologies and Expression Analysis (LTEA) Assay for ABC Transporter (ABCC2) using HepaRG (AID 2283464); settings: mRNA level, 48 h; actives raise or lower the signal
Outline: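 Endpoint is ABCC2 transcript level from qRT-PCR, normalized to three housekeeping genes and fitted bidirectionally relative to DMSO. Human HepaRG cells received test chemical for 48 h at up to 100 uM (8 points, half-log steps, 0.5% DMSO), duplicate wells.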

[11] = read-out: Broad substrate specificity ATP-binding cassette transporter ABCG2 (Homo sapiens) (UniProt Q9UNQ0); test: LTEA_HepaRG_ABCG2: Life Technologies and Expression Analysis (LTEA) Assay for ABC Transporter (ABCG2) using HepaRG (AID 2283465); settings: mRNA level, 48 h; actives raise or lower the signal
Outline: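 ABCG2 transcript was quantified by TaqMan qRT-PCR against three housekeeping genes in HepaRG cells. Cells were treated in duplicate for 48 h across an 8-point half-log series up to 100 uM, with 0.5% DMSO vehicle. Gain or loss versus DMSO was fit.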

[12] = read-out: ATP-citrate lyase (ACLY), ACLY (gene 47); test: LTEA_HepaRG_ACLY: Life Technologies and Expression Analysis (LTEA) Assay for ATP-citrate lyase (ACLY) using HepaRG (AID 2283466); settings: mRNA level, 48 h; actives raise or lower the signal
Outline: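 ACLY mRNA quantified by qRT-PCR on Fluidigm arrays against three housekeeping genes, after 48 h chemical treatment of HepaRG cells (top concentration 100 uM, half-log steps, 0.5% DMSO vehicle). Up- or down-regulation fitted relative to DMSO.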

[13] = read-out: Peroxisomal acyl-coenzyme A oxidase 1 (ACOX1) gene, ACOX1 (gene 51); test: LTEA_HepaRG_ACOX1: Life Technologies and Expression Analysis (LTEA) Assay for Peroxisomal acyl-coenzyme A oxidase 1 (ACOX1) gene using HepaRG (AID 2283467); settings: mRNA level, 48 h; actives raise or lower the signal
Outline: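 ACOX1 transcript levels were quantified by TaqMan qRT-PCR against three housekeeping genes after 48 h chemical exposure of differentiated human HepaRG cells. Exposure used eight half-log steps topping at 100 uM, 0.5% DMSO vehicle, in duplicate. Bidirectional curve fits were made relative to DMSO.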

[14] = read-out: Alkaline Phosphatase, Placental (ALPP) gene, ALPP (gene 250); test: LTEA_HepaRG_ALPP: Life Technologies and Expression Analysis (LTEA) Assay for Alkaline Phosphatase, Placental (ALPP) gene using HepaRG (AID 2283468); settings: mRNA level, 48 h; actives raise or lower the signal;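 for AC50: differentiated human HepaRG liver cells in serum-free induction medium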
Outline: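 ALPP transcript level, measured by qRT-PCR and normalized to three housekeeping genes (ACTB, GAPDH, POLR2A), after 48 h dosing of differentiated HepaRG in serum-free induction medium. Top concentration 100 uM with half-log dilutions (8 points, 0.5% DMSO, duplicates); bidirectional fitting relative to DMSO.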

[15] = read-out: Bcl-2 (BAD) gene, BAD (gene 572); test: LTEA_HepaRG_BAD: Life Technologies and Expression Analysis (LTEA) Assay for Bcl-2 (BAD) gene using HepaRG (AID 2283469); settings: mRNA level, 48 h; actives raise or lower the signal
Outline: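 Read-out: qRT-PCR of BAD mRNA, normalized to three housekeeping genes. Human HepaRG cultures got 48 h chemical exposure in 0.5% DMSO, duplicate eight-point half-log series topping at 100 uM. Gain or loss of signal fitted versus DMSO vehicle.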

[16] = read-out: Bcl-2 (BAX) gene, BAX (gene 581); test: LTEA_HepaRG_BAX: Life Technologies and Expression Analysis (LTEA) Assay for Bcl-2 (BAX) gene using HepaRG (AID 2283470); settings: mRNA level, 48 h; actives raise or lower the signal
Outline: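 Cells were thawed, plated for 48 h, moved to serum-free induction medium and dosed for 48 h (highest concentration 100 uM, half-log steps, 0.5% DMSO). Total RNA was then analysed for BAX expression by qRT-PCR.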

[17] = read-out: adenosine kinase (ADK) gene, ADK (gene 132); test: LTEA_HepaRG_ADK: Life Technologies and Expression Analysis (LTEA) Assay for adenosine kinase (ADK) gene using HepaRG (AID 2283471); settings: mRNA level, 48 h; actives raise or lower the signal
Outline: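 HepaRG (human liver), 48 h chemical exposure, 8-pt half-log series, top 100 uM, 0.5% DMSO vehicle. Readout: ADK mRNA by qRT-PCR vs housekeeping genes; bidirectional curve fit relative to DMSO baseline.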

[18] = read-out: Alpha-fetoprotein (AFP) gene, AFP (gene 174); test: LTEA_HepaRG_AFP: Life Technologies and Expression Analysis (LTEA) Assay for Alpha-fetoprotein (AFP) gene using HepaRG (AID 2283472); settings: mRNA level, 48 h; actives raise or lower the signal
Outline: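 Chemicals were tested on differentiated HepaRG cells for 48 hours at eight concentrations up to 100 uM, with 0.5% DMSO as vehicle. AFP expression was then quantified by qRT-PCR and analyzed for gain or loss relative to DMSO.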

BCL2L11 (gene 10018) = test: LTEA_HepaRG_BCL2L11: Life Technologies and Expression Analysis (LTEA) Assay for Bcl-2 (BCL2L11) gene using HepaRG (AID 2283473); settings: mRNA level, 48 h; actives raise or lower the signal
Outline: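 BCL2L11 transcript levels are measured by Fluidigm qRT-PCR, normalized to three housekeeping genes. HepaRG cultures were plated 48 h, then treated 48 h with test chemical (top 100 uM, half-log, 0.5% DMSO vehicle); curves were fitted bidirectionally against DMSO.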

[19] = CEETOX_H295R_TESTO: CeeTox H295R High-throughput Steroidogenesis Assay for Testosterone (TESTO) (AID 2283457); settings: actives raise or lower the signal
Outline: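 Testosterone secreted into the medium over 48 h by H295R cells (maximum passage 10) was quantified by LC-MS/MS after MTBE extraction. Fitted in both directions against DMSO, with concentrations diluted until MTT viability was ≥70%.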

Measured: AC50

Chain of Broad substrate specificity ATP-binding cassette transporter ABCG2 (Homo sapiens) (Q9UNQ0 whole entry, looked up): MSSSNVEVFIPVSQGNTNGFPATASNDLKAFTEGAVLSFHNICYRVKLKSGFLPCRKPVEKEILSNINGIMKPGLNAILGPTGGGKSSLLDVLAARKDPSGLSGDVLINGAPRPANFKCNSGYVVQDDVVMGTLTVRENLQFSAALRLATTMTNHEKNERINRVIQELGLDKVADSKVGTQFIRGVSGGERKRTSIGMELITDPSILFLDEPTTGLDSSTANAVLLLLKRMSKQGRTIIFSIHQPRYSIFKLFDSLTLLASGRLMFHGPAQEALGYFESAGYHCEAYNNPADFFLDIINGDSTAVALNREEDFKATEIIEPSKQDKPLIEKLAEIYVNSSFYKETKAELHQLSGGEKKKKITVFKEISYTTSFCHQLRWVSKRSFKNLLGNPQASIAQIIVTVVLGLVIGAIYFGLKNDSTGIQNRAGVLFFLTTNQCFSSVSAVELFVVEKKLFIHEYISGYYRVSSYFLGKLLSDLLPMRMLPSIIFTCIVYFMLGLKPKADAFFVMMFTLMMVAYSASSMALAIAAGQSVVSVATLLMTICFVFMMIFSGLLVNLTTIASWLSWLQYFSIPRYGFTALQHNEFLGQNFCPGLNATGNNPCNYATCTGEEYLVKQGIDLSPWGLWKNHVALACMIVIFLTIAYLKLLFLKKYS

c1ccc2c(c1)-c1cccc3cccc-2c13
active: [1] 33.3 µM
not listed: [19]
inactive: all other assays above

COC(=O)c1ccccc1N
not listed: [16] | [19]
inactive: all other assays above

Brc1ccc(Oc2ccccc2)cc1
active: [1] 50 µM
not listed: [14] | [19]
inactive: all other assays above

Nc1ccc(Cl)cc1N
inactive: [19] | [11] | [12] | [15] | [17]
active: [1] 1.81 µM | [2] 33.1 µM | [3] 29.4 µM | [4] 13.3 µM | [5] 21.5 µM | [6] 19.6 µM | [7] 13.3 µM | [8] 35.8 µM | [9] 19 µM | [10] 37.3 µM | [13] 27 µM | [16] 13.2 µM | [18] 22.5 µM | BCL2L11 (gene 10018) 18.9 µM

CCCSC(=O)N(CCC)CCC
active: [1] 50 µM
not listed: [19]
inactive: all other assays above

CCCCCOC(=O)c1ccccc1C(=O)OCCCCC
active: [1] 18 µM
not listed: [16] | [19]
inactive: all other assays above

CCC[CH2][Sn]([Cl])([CH2]CCC)[CH2]CCC
inactive: [5] | [7] | [8] | [12] | [15] | [17]
active: [1] 2.35 µM | [2] 4.12 µM | [3] 18.8 µM | [4] 50 µM | [6] 3.21 µM | [9] 2.06 µM | [10] 3.8 µM | [11] 1.49 µM | [13] 3.11 µM | [14] 3.79 µM | [18] 0.59 µM | BCL2L11 (gene 10018) 11.7 µM
